Test results published in PubChem BioAssay AID624300 (Southern Research Specialized Biocontainment Screening …, 2012).
The whole screen tested about 2,400 compounds, of which about 360 (15%) were called active. Only a sample is shown. Entries with a potency or affinity are not part of this list. A number with no mark means an inactive call.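 Rule for the calls: active = viability falls under 70% at one or more tested concentrations, taken as toxicity; inactive = viability stays over 70% at every dose.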

Test: viability loss in HeLa cells – cytotoxicity control for MgcRacGAP inhibitor project, dose response (AID 624300);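 note: 100% = median of untreated control wells on the same plate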
Details: CellTiter-Glo luminescence, 24 h; series mostly up to 100 µM; viability: at the top concentration

Compound	viability [%]
COc1ccc(NC2CCCN(C(=O)CCc3scnc3C)C2)cc1 (stereo not given)	99.4
COc1cc(N)c2ncccc2c1OC	97.3
COc1cc(N)c2ncccc2c1SC	92.9
COc1ccccc1N1CCN(/N=C/c2ccc(O)cc2O)CC1	102
COc1ccc(CN2CCN(Cc3ccc(Br)cc3)CC2)c(OC)c1OC	85
COc1ccc(CNCc2cccc(OC)c2OC)cc1Br	96
COc1ccc(Br)cc1CN(C)CC(=O)NCCc1ccccc1	93.4
COc1ccc(Br)cc1CNc1ccc(O)cc1	104
Oc1ccc(/C=N/NC(=S)NCc2ccco2)cc1	93.7
CCN(CC)c1ccc(/C=N/N2CCOCC2)cc1	100
CCNc1nc(NCC)nc(N/N=C/c2ccc(O)c(O)c2)n1	95.7
COc1ccc(NC(=O)NS(=O)(=O)c2ccc(C)cc2)cc1OC	86.5
CCc1nnc(N/N=C/c2cc(Br)c(O)cc2O)n1N	92.8
COc1cc(/C=C/C(=O)OCC(=O)NCc2ccc(F)cc2)ccc1O	109
CCN(CC)c1ccc(NC(=O)c2ccc(Br)o2)cc1	93
CCN(CC)c1ccc(Nc2nc(-c3cccnc3)cs2)cc1	101
COc1ccc(N2CCC(CNC(=O)Nc3ccc(C)c(C)c3)C2)cc1 (stereo not given)	96.6
COc1cc(C(=O)N/N=C/c2ccc(OC)c(CN3CCN(c4ccc(F)cc4)CC3)c2)ccc1O	101
CC1=CC(c2ccccc2)NC(=S)N1 (stereo not given)	98.5
COc1ccc(NC(=O)C(C)N2CCN(C)CC2)cc1 (stereo not given)	102

Compound	viability [%]
COc1cc2c(cc1N)-c1ccc(N)cc1C2	83.6
COc1ccc(NC2CCCN(C(=O)c3csc(C(C)C)n3)C2)cc1 (stereo not given)	106
CCOc1cc(/C=N/NC(=O)c2ccc(=O)n(C)c2)ccc1O	103
O=C(CNC(=O)c1ccncc1)N/N=C/c1ccc(O)cc1O	88
Cc1nonc1C(=O)N/N=C/c1ccc(O)cc1	87.1
COc1cc(/C=N/NC(=O)c2nonc2C)ccc1O	93.3
COc1cc(/C=N/NC(=O)C2=NNC(=O)C2C)ccc1O (stereo not given)	101
COc1cc(/C=N/NC(=O)Cc2nnc(NC(=O)c3ccccc3)s2)ccc1O	97.2
CC(=O)Nc1ccc(S(=O)(=O)Nc2ccc(Nc3ccccc3)cc2)cc1	106
CCn1c(C)nc2cc(C(=O)N/N=C/c3ccc(O)cc3)ccc21	113
Cc1nn2cc(-c3ccc(N)cc3)nc2s1	101
COc1cc(/C(C)=N/NC(=O)Cc2c(C)[nH][nH]c2=O)ccc1O	99.8
C=CCn1c(CNc2ccc(C)cc2)nnc1SCC(=O)N/N=C/c1ccc(O)cc1O	89.8
CC(C)Cn1c(-c2ccc(Br)o2)n[nH]c1=S	97.4
CCN(CC)CCNCC(=O)Nc1ccc(Oc2ccccc2)cc1	97.4
CCC(=O)c1ccccc1OCCN1CCN(CC)CC1	89.8
CN(C)c1ccc(Cc2ccc(N(C)C)cc2)cc1	95.3
O=C1c2c([N+](=O)[O-])cc([N+](=O)[O-])cc2S(=O)N1Cc1ccccc1 (stereo not given)	106
COc1cc(/C=C/C(=O)OCC(=O)Nc2cccc(F)c2)ccc1O	94.6
O=[S@]1Oc2ccccc2-c2ccccc21	107
